MPTP block: blocks calcium-induced mitochondrial swelling. isolated mouse mitochondria, Ca2+ swelling absorbance, 30 min. AID 602449. inhibition, % at 10 µM. 360,000 tested, 1.4% active;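 active = inhibition of 50% or more, scaled per plate between neutral and stimulator controls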;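 also: 0% = DMSO wells given calcium and 100% = 1 mM EGTA wells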
Gli-Sufu antag: antagonists of Gli-Sufu signaling. AID 588413. 340,000 tested, 0.74% active. Sufu-KO-LIGHT fibroblasts, Gli luciferase reporter luminescence. inhibition, % at 5 µM;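 active = inhibition above about 55%, limit read from the data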;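 also: 0% = DMSO-treated cells and 100% = wells with medium but no cells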
GRIN3A LBD mod: NR3A (human) ligand-binding domain modulation; Tm shift relative to glycine control, % at 25 µM; NR3A LBD differential scanning fluorimetry, Tm shift; 0% = protein alone, 100% = glycine-bound protein; 340,000 tested, 2.5% active;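 active = melting temperature shift of at least 10% of the positive control shift, at one fixed dose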
Beta apoptosis: beta cell apoptosis inhibition | 300,000 tested, 0.8% active | protection from apoptosis, % (concentration not given with the values) | INS-1E cytokine-induced death, ATP luminescence, 48 h; percent of positive-control rescue, neutral wells zero;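 active = Every replicate reaches about 75%, or at least half do and their mean reaches it too, limit read from the data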;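 also: 0% = cytokine-treated negative control wells and 100% = positive control rescue; higher means more ATP so stronger rescue from cytokine killing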
Mdm2-MdmX inh: inhibitors of human Mdm2/MdmX interaction. O15151+Q00987. SaOS-2 split-luciferase Mdm2/MdmX complementation, luminescence. inhibition, % at 8 µM. 330,000 tested, 3% active. AID 485346;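 active = inhibition of at least 50% at 8 µM in the primary screen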
CSC inhib: cancer stem cell inhibition; cancer stem cell-like cells viability, luminescence; inhibition, % at 7.5 µM; 300,000 tested, 1.1% active; in the data active = inhibition above about 75%; tested in HMLE shEcad cells
Mdm2 MdmX conf: confirmation of human Mdm2/MdmX interaction inhibitors. shares compounds with Mdm2-MdmX inh. 10,000 tested, 55% active. inhibition, % at 8 µM. AID 489028. Mdm2-MdmX binding, luminescent assay; in the data active = inhibition above about 40%
Full FLuc ctr: inhibits full-length luciferase, flagging false Mdm2/MdmX hits. AID 504607. SaOS-2 full-length luciferase counterscreen, luminescence. shares compounds with Mdm2-MdmX inh. 6,200 tested, 77% active. inhibition, % at 8 µM;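 active = mean inhibition at 8 µM reaching about 37%, which flags the compound as non-specific, limit read from the data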;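 also: p53-null SaOS-2 cells with luciferase driven by a doxycycline-inducible promoter; compound on cells about two nights before reading with doxycycline added after day one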
Active calls of the source: *; . = no result given. In the library only some 6.6% were active in any assay of this set; here they are far more common.

SMILES | MPTP block | Gli-Sufu antag | GRIN3A LBD mod | Beta apoptosis | Mdm2-MdmX inh | CSC inhib | Mdm2 MdmX conf | others
O=C(NCC(c1ccco1)N1CCc2ccccc2C1)C(=O)Nc1cc(F)ccc1F (stereo not given) | -1 | -1 | 0 | -1 | -20 | 5 | .
Oc1ccc(/C(Cc2ccc3ccccc3n2)=N\Nc2ccccc2)c(O)c1 | 2 | 3 | -3 | -8 | -16 | 44 | .
COc1ccc(CCN(C)C(=O)COc2ccc(C(=O)c3ccccc3)cc2)cc1OC | -1 | -6 | 0 | -1 | -13 | . | .
Cc1c(S(=O)(=O)Nc2cccc3ccccc23)c(=O)n(C)c(=O)n1C | -1 | -5 | 3 | . | 31 | -22 | .
COc1ccc(OC)c(-c2csc(NC(=O)Cc3ccc(F)cc3)n2)c1 | 2 | 25 | -3 | . | 34 | 25 | .
COc1cc2c(cc1OC)C(c1ccccc1[N+](=O)[O-])=NCC2 | 0 | . | . | . | . | . | .
C/C(CC(=O)Nc1ccc2c(c1)OCCO2)=N\NC(=O)c1ccccc1Cl | 0 | 13 | 0 | -3 | 19 | . | .
Cc1ccc(C(=O)O/N=C(\N)Cc2cccs2)c(Cl)c1 | -1 | -103 | 3 | . | 100* | . | 24
C#CCCOC(=O)N1C2=NC(C(=O)OC)=C(C(=O)OC)[C@@H]3N(CC=C)c4ccccc4[C@]23C[C@H]1C(=O)OC | -1 | 5 | 1 | 3 | 6 | 18 | .
Cc1cc(C(C#N)c2ccccc2)n2ncnc2n1 (stereo not given) | -1 | -1 | 3 | -2 | 0 | -10 | .
NC(N)=N/N=C/c1ccc(OCc2ccc(Cl)cc2)cc1 | 4 | -7 | -10 | . | 98* | . | 32
O=C1N=C2N(CCN3CCCCC3)c3ccccc3N2/C1=C\c1ccc([N+](=O)[O-])s1 | 1 | 6 | 1 | . | . | . | .
CC1(c2ccc3c(c2)OCCO3)NC(=O)N(CC(=O)Nc2ccccc2F)C1=O (stereo not given) | 0 | -17 | 1 | . | 1 | . | .
O=C(CN1C(=O)NC2(CCCC2)C1=O)NNC(=O)c1ccccc1 | -2 | -8 | 0 | -4 | 13 | -15 | .
Cc1c(NC(=O)c2cc(-c3cccs3)nc3ccccc23)c(=O)n(-c2ccccc2)n1C | 1 | -1 | -3 | 5 | 57* | 22 | 37
O=C(NCCCN1CCCC1)c1ccc2c(c1)N(Cc1ccccc1F)C(=O)c1ccccc1S2=O (stereo not given) | -2 | 3 | -1 | -7 | 5 | 12 | .
CCOC(=O)c1c2ccc(OCC(=O)N/N=C/c3ccc(C)cc3)cc2n2ccccc12 | -2 | 13 | 1 | 62 | 84* | 114* | 79* | Full FLuc ctr=107*
COc1cc2nc(SCC(N)=O)n(CCC3=CCCCC3)c(=O)c2cc1OC | 0 | 16 | -10 | 3 | 80* | 0 | 14
CCOC(=O)C(C(C)=O)c1c(Br)c(O)c(O)c2c(C(=O)c3ccc(C)cc3)coc12 (stereo not given) | 4 | 50 | -2 | 95* | 64* | 103* | 60* | Full FLuc ctr=47*
CSc1ccc(COC(=O)c2cc([N+](=O)[O-])ccc2N2CCOCC2)cc1 | -1 | 42 | 2 | 68 | 61* | 60 | 77* | Full FLuc ctr=113*
C=CCOc1ccc(/C=C(\C#N)C(=O)Nc2ccccn2)cc1 | 0 | -17 | -1 | -3 | -1 | -7 | .
CCN(CC)C(=O)[C@H]1CC(CC(=O)NC/C=C(\C)CCC=C(C)C)C(=O)N2CCc3c([nH]c4ccc(OC)cc34)[C@]12C (stereo not given in full) | -1 | 16 | -1 | . | 87* | . | 45* | Full FLuc ctr=59*
CCC(C(=O)O/N=C(\N)c1ccc(C)cc1)c1ccccc1 (stereo not given) | -2 | -9 | 3 | -5 | 51* | . | 18
COc1cc(OC)cc(C(=O)O/N=C(\N)c2ccccn2)c1 | 1 | -36 | 0 | -5 | 54* | -8 | -4
COC(=O)C1=C(C)N(Cc2ccccc2)C(=NCCc2c[nH]c3ccccc23)N[C@H]1c1cccc(F)c1 | 0 | 11 | -5 | 21 | 98* | 123* | 51* | Full FLuc ctr=56*
O=C(Nc1cccnc1)c1cc(-c2cccc(Br)c2)nc2ccccc12 | 1 | -3 | 3 | 12 | 11 | 14 | .
